Data from PubChem BioAssay AID493152 (Sanford-Burnham Center for Chemical Genomics, 2011).
Some of the results follow. Calls of active or inactive are those of the source.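 The calls were made as follows: active = inhibition reaching a set limit in any replicate at 20 µM, the limit being 80% of the first screen's; inactive = the rest.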

Target: DNA dC->dU-editing enzyme APOBEC-3G (Homo sapiens) (UniProt Q9HC16)
Experiment: human A3G ssDNA deamination inhibition, hit confirmation – biochemical, fluorescence, single-stranded DNA substrate, single concentration (AID 493152)
Details: recombinant A3G ssDNA deaminase, UDG/FAM-TAMRA fluorescence; at 20 µM; stronger effect = higher value

Sequence of DNA dC->dU-editing enzyme APOBEC-3G (Homo sapiens) (Q9HC16 whole entry, looked up): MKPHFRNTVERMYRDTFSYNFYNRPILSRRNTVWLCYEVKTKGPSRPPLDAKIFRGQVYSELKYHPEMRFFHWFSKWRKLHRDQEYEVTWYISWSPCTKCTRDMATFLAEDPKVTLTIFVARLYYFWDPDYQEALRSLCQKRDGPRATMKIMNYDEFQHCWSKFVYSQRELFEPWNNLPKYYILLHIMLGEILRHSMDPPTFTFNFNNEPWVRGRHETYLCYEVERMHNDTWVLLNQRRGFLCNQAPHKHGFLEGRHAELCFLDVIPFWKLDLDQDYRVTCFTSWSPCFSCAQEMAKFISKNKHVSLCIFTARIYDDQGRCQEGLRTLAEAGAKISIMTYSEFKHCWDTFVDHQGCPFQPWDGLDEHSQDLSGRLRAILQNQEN

SMILES | inhibition
Nc1ccccc1SC(C[N+](=O)[O-])c1ccccc1 (centres undefined) | 83.4% (active)
CC(=O)N1CC[n+]2c(-c3ccc([N+](=O)[O-])cc3)csc21 | 50.5% (active)
Cc1ccc(C(=O)c2c(NC(=O)c3ccccc3)sc(C)c2C)cc1 | 24.2% (active)
S=c1[nH]nc(-c2ccco2)n1/N=C/c1ccccc1 | -3.73% (active)
Cc1nc([N+](=O)[O-])nn1C12CC3CC(CC(Br)(C3)C1)C2 | 50.8% (active)
COc1ccc(OCc2nnc3n2N=C(c2ccccc2)C(CC(=O)O)S3)cc1 (centres undefined) | 27.3% (active)
Fc1ccccc1/C=N/n1c(-c2cccnc2)n[nH]c1=S | 84.9% (active)
Fc1ccc(Nc2nnns2)cc1 | 23.7% (active)
Cc1cc(-c2n[nH]c(=S)n2/N=C/c2ccco2)n[nH]1 | 58.5% (active)
COc1ccc2[nH]c(=S)cc(C)c2c1 | 74.7% (active)
COc1cccc(C(=O)CC(=O)C(=O)Nc2ccc([N+](=O)[O-])cc2C)c1 | 2.17% (inactive)
S=c1[nH]nc(-c2ccncc2)n1/N=C/c1ccccc1Cl | 95.7% (active)
C=C(C)C(=O)Nc1cccc(C2=NOC3(C2)C[C@H](C(N)=O)N(C(=O)C(c2ccccc2)c2ccccc2)C3)c1 (some centres undefined) | 44.3% (active)
CC1=C/C(=N\OS(=O)(=O)c2ccccc2)C=CC1=O | 63.8% (active)
CCn1c(CN2C(=O)CSc3ccccc32)n[nH]c1=S | 23.9% (inactive)
Cc1cccc(-n2c(N)c(C(=O)N3CCN(C)CC3)sc2=S)c1 | 77.7% (active)
S=c1[nH]nc(NCCc2ccccc2)s1 | 81.5% (active)
COc1ccc(OCc2n[nH]c(=S)n2N)cc1 | 56.2% (active)
CCOC(=O)c1sc(=S)n2c1[nH]c(=O)c1ccc(C(=O)OC)cc12 | 7.15% (inactive)
Cc1n[nH]c(=S)n1/N=C/c1ccc(Br)o1 | 80.4% (active)
S=c1[nH]ccn1-c1ccc(Cl)cc1 | 74% (active)
O=C1C=CC(=O)N1c1ccc(N2CCCCC2)cc1 | 91% (active)
O=C(Cn1cnc([N+](=O)[O-])n1)NCCc1ccccc1 | 11.3% (active)
Cc1cc(C)c2c(-c3ccc(F)cc3)c(C#N)c(=O)n(C)c2n1 | -1.37% (inactive)
